ALR inh: blocks human ALR sulfhydryl oxidase activity; purified ALR, DTT oxidation, H2O2 HRP-luminol luminescence; inhibition, % (concentration not given with the values); 290,000 compounds, 3.8% hits; AID 485317;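 active = mean replicate inhibition above about 79%, with every replicate also reaching it, limit read from the data; inconclusive = only one of the two criteria met; inactive = mean below limit and not every replicate reaching it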
GC-B act: GC-B (human) receptor activation; AID 1920062; 370,000 compounds, 0.11% hits; HEK293-GC-B cells, CNP EC30, cGMP TR-FRET; 0% at EC30 CNP, 100% saturating CNP; P20594; activation, % at 10 µM;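 active = activation at 10 µM reaching about 35% in either raw or pattern-adjusted values, limit read from the data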
Target sequence (P20594 whole entry, looked up): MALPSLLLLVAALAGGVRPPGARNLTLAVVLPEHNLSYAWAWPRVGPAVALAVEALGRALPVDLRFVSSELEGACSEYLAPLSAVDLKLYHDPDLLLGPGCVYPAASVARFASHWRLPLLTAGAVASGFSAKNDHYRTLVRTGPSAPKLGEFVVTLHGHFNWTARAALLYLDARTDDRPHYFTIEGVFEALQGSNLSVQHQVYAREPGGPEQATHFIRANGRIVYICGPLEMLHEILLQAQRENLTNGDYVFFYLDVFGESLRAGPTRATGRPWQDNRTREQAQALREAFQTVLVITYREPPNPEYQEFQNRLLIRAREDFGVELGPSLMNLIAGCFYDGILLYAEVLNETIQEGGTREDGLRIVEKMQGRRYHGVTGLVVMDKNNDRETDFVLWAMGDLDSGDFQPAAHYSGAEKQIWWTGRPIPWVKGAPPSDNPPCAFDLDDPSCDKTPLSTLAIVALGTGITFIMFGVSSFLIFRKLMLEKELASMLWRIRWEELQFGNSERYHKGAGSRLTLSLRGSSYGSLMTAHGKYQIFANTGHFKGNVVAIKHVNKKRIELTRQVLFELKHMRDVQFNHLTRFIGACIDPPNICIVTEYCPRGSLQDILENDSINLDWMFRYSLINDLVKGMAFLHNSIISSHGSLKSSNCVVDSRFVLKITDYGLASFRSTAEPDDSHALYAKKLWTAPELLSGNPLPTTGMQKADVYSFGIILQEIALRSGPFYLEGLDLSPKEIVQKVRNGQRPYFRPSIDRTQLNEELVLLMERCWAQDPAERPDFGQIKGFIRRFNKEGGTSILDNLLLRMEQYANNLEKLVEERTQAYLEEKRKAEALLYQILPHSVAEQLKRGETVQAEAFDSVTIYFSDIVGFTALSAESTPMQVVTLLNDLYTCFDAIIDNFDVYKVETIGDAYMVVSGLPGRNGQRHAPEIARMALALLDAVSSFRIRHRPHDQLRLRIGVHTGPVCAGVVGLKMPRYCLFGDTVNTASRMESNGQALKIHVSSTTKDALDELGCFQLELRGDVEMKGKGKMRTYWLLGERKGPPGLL
NPR1 activator: GC-A (human) enzyme activation; P16066; HEK293 GC-A cells, cGMP TR-FRET, EC30 ANP; 0% at EC30 ANP, 100% saturating ANP; activation, % at 10 µM; 370,000 compounds, 0.14% hits; AID 1671463; in the data active = activation above about 40%
HDAC3 inh: blocks human histone deacetylase 3; O15379; recombinant HDAC3, fluorogenic peptide/trypsin coupled, fluorescence; inhibition, % at 8.3 µM; 320,000 compounds, 0.15% hits; in the data active = inhibition above about 26%, passing the limit was not always enough; inconclusive = no clear call, values can overlap the other calls
Of the large screens only hits and unclear results are named; the others gave an inactive call. The full list was thinned out, with hits kept by preference.

Cc1ccc(-c2csc(=S)[nH]2)cc1	none
CCOc1ccc(C(=O)CCC(=O)O)cc1	none
CCOc1ccc(C(C)NC(=O)c2ccccc2F)cc1 (stereo not given)	none
COc1ccc(CNC(=O)COC(=O)c2cccn2C)cc1	none
CN1CCN(CC(=O)Nc2cccc(S(=O)(=O)N(C)c3ccccc3)c2)CC1	none
CCC(CC)CN1CCC(CN2C(=S)NC[C@@H]2CC(C)C)CC1	none (no result: ALR inh, HDAC3 inh)
COc1cc(-c2n[nH]c(=S)n2/N=C/c2cccn2C)cc(OC)c1OC	ALR inh 96.5, HDAC3 inh inconclusive
N=C(N)SCc1ccccc1Cl	ALR inh 99.5
Cc1ccc(-c2nc(CS(=O)CC(=O)NC3CCCCC3)c(C)o2)cc1 (stereo not given)	ALR inh 98.8
N#C/C(=C\c1cc(Cl)c(OCc2ccc(Cl)cc2)c(Cl)c1)C(N)=O	none (no result: GC-B act, NPR1 activator)
S=c1[nH]nc(CSc2nc3ccccc3s2)o1	ALR inh 99
CCOc1ccc(/C=N/N2C(C)CCCC2C)cc1OC (stereo not given)	none (no result: ALR inh)
Cc1c(Cl)cccc1-n1c(-c2cccnc2)n[nH]c1=S	ALR inh 79.6
CCOC(=O)c1c(C)[nH]c(C)c1C(=O)CSc1nc2ccccc2c(=O)n1-c1ccc(C)cc1	HDAC3 inh 31.5
O=S1(=O)CCOC[C@H](Cc2ccccc2)N1Cc1ccccc1F	none
CCC(C)(c1nnnn1-c1c(C)cccc1C)N(N=O)c1ccccc1Cl (stereo not given)	none
Cc1ccc(N2CCN(c3ccc(NC(=O)CCC(=O)O)cc3)CC2)cc1	HDAC3 inh inconclusive
COc1ccc(OCCOc2ccc(C)nc2[N+](=O)[O-])cc1	none
CCOC(=O)N1CCN(C(=O)C[C@H]2C[C@@]3(C(=O)OC)C(=C[C@H](COCc4ccccc4)O[C@@H]3C)N(Cc3ccc4c(c3)OCO4)C2=O)CC1	none (no result: ALR inh, HDAC3 inh)
Cc1cccc(NC(=O)c2ccccc2C(=O)Nc2cccc(C)c2)c1	none
CC(NC(=O)CSc1nc(=O)cc(N)n1-c1ccccc1)c1ccccc1 (stereo not given)	none
Nc1nnnn1/N=C/c1cccc(O)c1	none
O=C(Nc1ccon1)c1sc2cc(F)ccc2c1Cl	none
CC1Cc2nc(SCC(=O)Nc3ccc4c(c3)OCO4)n(Cc3ccccc3)c(=O)c2S1 (stereo not given)	none
Cc1ccc(N2C(=O)c3ccc(C(=O)O)cc3C2=O)cc1C	ALR inh 95
Nc1ccc(-c2nc3ccc(N)cc3o2)cc1	ALR inh 100 (no result: GC-B act, NPR1 activator)
O=S(=O)(c1cccc(-c2csc(-c3cccnc3)n2)c1)N1CCCCC1	ALR inh 98
CC(C)OC(=O)c1ccc(NC(=O)CSc2nc3ncccc3[nH]2)cc1	ALR inh 98
COc1ccc(/C=C(/C#N)C(=O)Nc2ccc(O)cc2)cc1C(=O)O	ALR inh 99
CN(C)c1ccc(C(=O)N2CCCC(N3CCN(Cc4ccc5c(c4)OCO5)CC3)C2)cc1 (stereo not given)	ALR inh 97
O=C(CSc1nc2ccccc2o1)N/N=C/c1ccccc1	HDAC3 inh inconclusive
O=C(CSC1=NCCN1)NC(c1ccccc1)c1ccccc1	ALR inh 98.7
Cc1ccc(-n2c(SCC(=O)N3CC(=O)Nc4ccccc43)nc3ccccc3c2=O)cc1	ALR inh 98.3
CN(c1ccccc1C(=O)N1CCN(c2ccccc2)CC1)S(C)(=O)=O	ALR inh 87
Cc1ccc(Sc2nc3ccc(C)cn3c(=O)c2/C=N/O)cc1	ALR inh 98.6
C=CCOC(=O)N1CCC(NS(=O)(=O)c2ccc3c(c2)CCN3C(C)=O)CC1	none (no result: ALR inh, HDAC3 inh)
CC1(CCC(=O)N2CCCC(Nc3ccc(F)cc3)C2)CC1 (stereo not given)	ALR inh 98.3
COc1ccccc1NC(=O)CSc1sc2c(O)cc(=O)[nH]c2c1C#N	ALR inh 94.5
COC(=O)C1=C(C)N(C)C(=NCc2ccc(OC)cc2)NC1c1cccc(C(F)(F)F)c1 (stereo not given)	none (no result: ALR inh, HDAC3 inh)
S=c1[nH]nc(-c2ccco2)n1/N=C/C(Cl)=C/c1ccccc1	ALR inh 96.7
Cc1ccc(S(=O)(=O)Nc2c(NC3CCCCC3)c3ccccc3oc2=O)cc1	none
CCn1c(NC(=O)c2ccc(C)cc2)c2ccccc2nc1=O	ALR inh 95
O=C1OC(c2ccccc2)=N/C1=C\C=C\c1ccco1	HDAC3 inh 41 (no result: ALR inh)
CCOC(=O)N[C@H](C(=O)N1CCC[C@H]1C(=O)NC1CCCC1)C1CCCCC1	none (no result: ALR inh, HDAC3 inh)
CCn1c(CCNC(=O)c2cccs2)nnc1SCC(=O)c1ccc(OC)cc1	HDAC3 inh 26.6
CCC1CC(C(=O)Nc2ccccc2)C(=O)O1 (stereo not given)	none
CC(=O)Nc1cccc(NC(=O)CSc2nccn2Cc2ccccc2)c1	none (no result: HDAC3 inh)
CC(C)(C)c1ccc(C(=O)Nn2c(CCC(=O)O)ccc2-c2cccs2)cc1	none
O=C(CCSc1ccccc1)N1CCN(c2ccccc2)CC1	ALR inh 91
COc1ccccc1-c1cc(C(F)(F)F)nc(S(=O)(=O)CCCC(=O)NC(C)C)n1	NPR1 activator 73
Cc1ccccc1NCCC(=O)Nc1ccc(Cl)cc1	ALR inh 98
CC(Sc1ccc2c(c1)OCCO2)C(=O)Nc1ccc2c(c1)OCO2 (stereo not given)	none (no result: ALR inh)
CC(NC(=O)c1ccc(F)cc1)C(c1cccs1)N1CCN(C)CC1 (stereo not given)	none
CC(NC(=O)C1CC1)C(c1cccs1)N1CCN(c2ccccc2)CC1 (stereo not given)	ALR inh 99
Cc1ccccc1CSCC(=O)N/N=C/c1cccs1	ALR inh 98
COC(=O)C1CN(Cc2ccc(OC)cc2)CCS(=O)(=O)N1Cc1cn(CCOC(C)=O)nn1 (stereo not given)	none (no result: ALR inh, HDAC3 inh)
C#CCOCCOCCOCCNc1nc(N2CCN(C(=O)CCCCCCCCCCNC(=O)[C@H](CCCCN)n3cc(C)nn3)CC2)nc(N2CCN(C(=O)CCCCCCCCCCNC(=O)[C@@H]([C@H](C)CC)n3cc(CCCCCN)nn3)CC2)n1	HDAC3 inh 30.6 (no result: GC-B act, NPR1 activator)
O=C(Nc1nnc([C@@H]2C[C@H](O)[C@@H](CO)O2)s1)c1ccccc1Cl	none (no result: ALR inh, HDAC3 inh)
CC(C)(C)c1ccc(-c2nnc(SCC(=O)Nc3ccc(S(=O)(=O)Nc4nccs4)cc3)n2-c2ccc(Cl)cc2)cc1	none (no result: ALR inh, HDAC3 inh)
CCCc1cc(C(=O)N2CCCC(C(=O)c3cc(C)c(OC)c(C)c3)C2)n(C)n1 (stereo not given)	none
O=C(O)c1cccc2c(/C=N/Nc3ccccn3)c[nH]c12	ALR inh 98 (no result: GC-B act, NPR1 activator)
O=C1OC(c2ccc(F)cc2)CC1CN1CCOCC1 (stereo not given)	none (no result: ALR inh, HDAC3 inh)
O=C(NCC1CCN(C(=O)C(=O)c2cccs2)CC1)c1cccnc1	none (no result: ALR inh, HDAC3 inh)

High-throughput results from PubChem BioAssay.
